Test in all cases: NCI-60 one-dose screen, 48 h (100 = growth as untreated, 0 = no growth, -100 = all killed)
Conditions in all cases: 10 µM

Experiment [1] has as its system NCI-H23 lung.
The subject of experiment [2] is NCI-H522 lung.
Experiment [3] has as its system MALME-3M melanoma.
Experiment [4] has as its system MDA-MB-231 breast.
Experiment [5] relates to M14 melanoma.
Experiment [6] deals with UACC-62 melanoma.
Experiment [7] has as its system LOX IMVI melanoma.
Experiment [8] relates to SK-MEL-28 melanoma.
Experiment [9] concerns SR leukemia.
The subject of experiment [10] is OVCAR-8 ovarian.
Experiment [11] relates to OVCAR-5 ovarian.
Experiment [12] concerns OVCAR-4 ovarian.
Experiment [13] deals with SK-OV-3 ovarian.
Experiment [14] has as its system IGROV1 ovarian.
For experiment [15], the system named is HS 578T breast.
For experiment [16], the system named is T-47D breast.
For experiment [17], the system named is SW-620 colon.
Experiment [18] deals with MCF7 breast.
The test system of experiment [19] is HCT-116 colon.
Experiment [20] has as its system KM12 colon.

From PubChem BioAssay (NCI) come the findings set out here.

SMILES strings stand for the structures. The panel holds about 83,000 compounds, 20% with a hit somewhere; the sample as a whole holds those more often.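 Treatment: one concentration, 48 hours, 96-well format. Scoring: percent growth, with anything below 10 considered active.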 A number with no mark means an inactive call. The source made the active and inactive calls.

As to `O=C(CCCc1ccc(N(CCCl)CCCl)cc1)OCc1ccccc1`, the growth was 89.3% in experiment [1]; 84.3% in experiment [2]; 92% in [3]; 103% in [4]; 95.1% in [5]; 77.8% in [6]. In addition, the growth was 77.2% in experiment [7]; 101% in [8]; 42.2% in experiment [9]; 89.7% in experiment [10]; 117% in experiment [11]; 105% in [12]. In addition, the growth in experiment [13] is 108%; in [14] it was 87.8%; in [15], 114%; in experiment [16], 75.6%; in [17], 91.1%; in [18] it was 81.8%. Further, the growth is 92.7% in experiment [19] and 99.7% in [20].

Turning to `COc1cc2c(O[C@@H]3OC[C@H](O)[C@H](O)[C@H]3O)c3c(c(-c4ccc5c(c4)OCO5)c2cc1OC)C(=O)OC3`, the growth in experiment [1] is 72.8%; in [2], 13.5%; in experiment [3], 54.4%; in [4], 22.9%; in [5], 31.3%; in [6], 20.8%. Also, the growth in experiment [7] was -57.7% (active); in experiment [8] it was 40.8%; in experiment [9], 14.5%; in [10] it was 22%; in experiment [11], 39.4%; in experiment [12], 74%. The growth in experiment [13] is 69.1%; in experiment [14], 53%; in [15] it was 91.1%; in [16] it was 18.2%; in experiment [17] it was 68.8%; in experiment [18], 71.2%. Besides, the growth in [19] was 29.1%; in experiment [20], 71.6%.

As for `CC1=C2C(=C[C@@](C)(C=O)[C@@H]2O)C(=O)[C@](C)(O)C12CC2`, the growth in experiment [1] was -24% (active); in experiment [2] it was 12.9%; in experiment [3], -32.6% (active); in experiment [4] it was 14%; in experiment [5] it was 2% (active); in [6], -48.5% (active). Besides, the growth was 2.16% (active) in experiment [7]; -8.99% (active) in [8]; 14.5% in experiment [9]; 14.1% in experiment [10]; 6.05% (active) in experiment [11]; 19.3% in experiment [12]. Besides, the growth in [13] was 11.1%; in experiment [14] it was 9.24% (active); in [15] it was 33.5%; in experiment [16] it was 11.7%; in experiment [17], 10.1%; in [18], 3.05% (active). Moreover, the growth was 6.13% (active) in [19] and 27.4% in experiment [20].

On to `C[C@@H]1CCC/C=C/[C@H]2C[C@@H](O)C[C@@H]2[C@@H](O)/C=C/C(=O)O1`, for which the growth in experiment [1] was 5.85% (active); in experiment [2], -26.3% (active); in [3], -7.08% (active); in experiment [4], -62.2% (active); in experiment [5] it was 6.74% (active); in [6] it was 25.9%. Also, the growth in experiment [7] was -70% (active); in experiment [8], 18.3%; in experiment [9], 1.7% (active); in experiment [10] it was 3.04% (active); in [11], 30.5%; in experiment [12] it was 22.1%. The growth in [13] was 8.48% (active); in [14], 5.5% (active); in experiment [15], 42%; in experiment [16], 7.4% (active); in experiment [17] it was 10.3%; in experiment [18] it was 10.8%. The growth was -1.47% (active) in experiment [19] and 14.9% in experiment [20].

As for `COc1cccc2c1cc([N+](=O)[O-])c1c(C(=O)O)cc3c(c12)OCO3`, the growth was 102% in experiment [1]; 95.9% in experiment [2]; 95.9% in [3]; 106% in experiment [4]; 103% in experiment [5]; 103% in experiment [6]. The growth was 100% in experiment [7]; 112% in [8]; 106% in experiment [9]; 102% in experiment [10]; 106% in experiment [11]; 108% in experiment [12]. Further, the growth in experiment [13] is 113%; in experiment [14] it was 106%; in experiment [15], 105%; in experiment [16], 95.8%; in experiment [17] it was 101%; in experiment [18], 94.9%. For the same molecule, the figures for the growth in experiment [19] and in experiment [20] were 101% and 104%, respectively.

Consider `C/C=C\C(=O)O[C@@H]1CC2O[C@@H]3C=C(C)C(=O)C[C@]3(C)[C@]1(C)[C@]21CO1`, for which the growth in experiment [1] was -21.3% (active); in experiment [2], -18.4% (active); in experiment [3] it was -22.9% (active); in [4] it was -21.1% (active); in [5], -78.6% (active); in experiment [6] it was -27.2% (active). For the same molecule, the growth in experiment [7] is -56.3% (active); in experiment [8], -20.9% (active); in [9], -13.1% (active); in [10], 0.288% (active); in experiment [11], -3.51% (active); in experiment [12] it was -12.2% (active). The growth in experiment [13] is -15.1% (active); in [14] it was 1.08% (active); in experiment [15], -2.98% (active); in [16], -24% (active); in experiment [17], 0.59% (active); in experiment [18], 0.933% (active). For the same molecule, the growth was -29.4% (active) in [19] and 3.28% (active) in [20].

Consider `CC(C)(O)/C=C/C(=O)[C@](C)(O)[C@H]1[C@H](O)C[C@@]2(C)[C@H]3CC=C4[C@@H](C[C@H](O)C(=O)C4(C)C)[C@]3(C)C(=O)C[C@]12C`, for which the growth in experiment [1] was 27.7%; in experiment [2] it was -42.5% (active); in experiment [3], -28.3% (active); in [4], 10.4%; in experiment [5] it was 17.1%; in experiment [6] it was -2.65% (active). Further, the growth in experiment [7] is -13.8% (active); in [8], -7.52% (active); in [9], 8.56% (active); in [10], 23%; in experiment [11], 35.1%; in experiment [12], 18.3%. In addition, the growth in [13] was -8.31% (active); in experiment [14] it was -24.4% (active); in experiment [15], 3.77% (active); in experiment [16], 27.2%; in experiment [17], 22.9%; in experiment [18] it was 13%. Moreover, the growth in experiment [19] is 13.9%; in experiment [20] it was 42.2%.

In the case of `CC1=C(CN(O)C(N)=O)C2=C(C)C3(CC3)[C@](C)(O)C(=O)C2=C1`, the growth was 10.7% in experiment [1]; -7.03% (active) in [2]; 2.97% (active) in experiment [3]; 12.4% in experiment [4]; -55.4% (active) in [5]; 14.4% in experiment [6]. The growth is 56% in experiment [7]; -28.4% (active) in experiment [8]; -4.72% (active) in experiment [9]; 6.82% (active) in experiment [10]; 10.3% in experiment [11]; 13.7% in experiment [12]. Further, the growth in experiment [13] is 14.7%; in [14], 29%; in [15] it was 33.7%; in experiment [16] it was 6.89% (active); in experiment [17], 8.93% (active); in experiment [18], 3.76% (active). For the same molecule, the values for the growth in experiment [19] and in experiment [20] were 7.48% (active) and -1.93% (active), respectively.
